3T3 cytotox: Cytotoxic Profiling in NIH 3T3 Cell Line of Diverse Libraries Using Quantitative High-Throughput Screening; NIH 3T3 viability, CellTiter-Glo ATP luminescence, 48-72 h; Potency, µM (highest dose often 96.7 µM), without a hit: at the top dose activity change, negative = cytotoxicity, usual class: inhibitors; 4.3% of 94,000 active; active = well fitted curve in the direction sought with a large enough effect; inconclusive = small, poorly fitted or top-dose-only effect, or another doubt; inactive = no such curve, though single readings can be large; an effect the other way counts as inactive or inconclusive; note: % is set by controls: 0 for no effect and ±100 for the full control effect; nearly all actives have a fitted effect of over 55% in size
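Cells were seeded at 400 per well, treated with pin-transferred compound, and kept 48 or 72 hr at 37 °C before CellTiter-Glo addition and luminescence imaging of cellular ATP.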
FLuc inh: Firefly luciferase inhibition profiling of diverse chemical library using quantitative high-throughput screening | Luciferin 4-monooxygenase (Photinus pyralis), P08659 | purified P. pyralis luciferase, luminescence, biochemical | Potency, µM (highest dose often 115 µM), most hits filed as inhibitors | 2.5% of 76,000 active; active = well fitted curve in the direction sought with a large enough effect; inconclusive = small, poorly fitted or top-dose-only effect, or another doubt; inactive = no such curve, though single readings can be large; an effect the other way counts as inactive or inconclusive; note: % is set by controls: 0 for no effect and ±100 for the full control effect; nearly all actives have a fitted effect of over 65% in size
Target sequence (P08659 whole entry, looked up): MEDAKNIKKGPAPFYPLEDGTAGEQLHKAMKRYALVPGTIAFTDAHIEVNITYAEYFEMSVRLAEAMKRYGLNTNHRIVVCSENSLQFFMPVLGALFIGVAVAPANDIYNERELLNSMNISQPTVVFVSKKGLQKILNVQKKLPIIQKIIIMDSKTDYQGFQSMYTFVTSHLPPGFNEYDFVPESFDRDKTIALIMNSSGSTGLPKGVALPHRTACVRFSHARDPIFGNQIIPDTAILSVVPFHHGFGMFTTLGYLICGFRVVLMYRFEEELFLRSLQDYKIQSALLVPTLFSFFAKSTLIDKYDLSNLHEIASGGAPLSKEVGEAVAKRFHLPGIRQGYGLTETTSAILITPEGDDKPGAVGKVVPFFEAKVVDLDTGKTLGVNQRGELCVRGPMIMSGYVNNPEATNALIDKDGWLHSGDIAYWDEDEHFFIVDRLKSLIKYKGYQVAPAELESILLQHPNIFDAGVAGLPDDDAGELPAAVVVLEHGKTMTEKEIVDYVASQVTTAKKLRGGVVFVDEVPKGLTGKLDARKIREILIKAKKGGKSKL
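Inhibitors were tested against purified firefly luciferase in a biochemical, low-substrate format (both substrates at 10uM) and luminescence measured with a CCD imager.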
NPR1 antag: Natriuretic polypeptide receptor (hNpr1) antagonism - Primary qHTS; AID 1347048, 2019; HEK293 hNpr1 GloSensor cGMP, ANP-stimulated luminescence; Potency, µM (titrated, usually from 46.3 µM), inactives show at the top dose activity change, negative = inhibition, usual class: inhibitors; Atrial natriuretic peptide receptor 1 (Homo sapiens), P16066; 1.6% of 76,000 active; note: % is set by controls: 0 for no effect and ±100 for the full control effect; nearly all actives have a fitted effect of over 60% in size
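Compound pre-incubated 30 min at room temperature on GloSensor-loaded HEK293 cells stably carrying hNpr1 and the pGS-40F cGMP biosensor. Stimulation uses hNppA at 0.1 nM final; luminescence is taken at baseline and 20 min post-agonist.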
HEK cytotox: Cytotoxic Profiling in HEK 293 Cell Line of Diverse Libraries Using Quantitative High-Throughput Screening; 6.6% of 94,000 active; Potency, µM (doses to about 115 µM), for the others: at the highest dose activity change, negative = cytotoxicity, usual class: inhibitors; HEK 293 viability, ATP luminescence (CellTiter-Glo), 48-72 h; active = well fitted curve in the direction sought with a large enough effect; inconclusive = small, poorly fitted or top-dose-only effect, or another doubt; inactive = no such curve, though single readings can be large; an effect the other way counts as inactive or inconclusive; note: % is set by controls: 0 for no effect and ±100 for the full control effect; nearly all actives have a fitted effect of over 60% in size
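Viability of HEK 293 cells, plated at 250 cells/well, was judged by cellular ATP after compound treatment for 48 or 72 hr. Luminescence was imaged 10 min after CellTiter-Glo addition at room temperature.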
Npr1 antag conf: Natriuretic polypeptide receptor (hNpr1) antagonism - Confirmation; shares compounds with NPR1 antag; HEK293 hNpr1 cGMP GloSensor luminescence, ANP-stimulated; Potency, µM (doses to about 57.6 µM), for the others: at the top dose activity change, negative = inhibition, actives largely listed as inhibitors; 76% of 1,400 active; note: nearly all actives have a fitted effect of over 70% in size
NPR2 antag: Natriuretic polypeptide receptor (hNpr2) antagonism - Subtype selectivity assay; shares compounds with NPR1 antag; HEK293 hNpr2 GloSensor cGMP luminescence, CNP-stimulated; Potency, µM (doses to about 57.6 µM), for inactives: at the highest dose activity change, negative = inhibition, most hits filed as inhibitors; 67% of 1,400 active; AID 1347046, 2019; note: nearly all actives have a fitted effect of over 70% in size
FLuc inh counter: Natriuretic polypeptide receptor (hNpr1) antagonism - Confirmation firefly luciferase (FLuc) inhibition counterscreen. shares compounds with NPR1 antag. purified FLuc enzyme, luminescence, Km substrate. Potency, µM (doses to about 57.6 µM), for the others: at the highest dose activity change, negative = inhibition, hits mostly inhibitors. 0.7% of 1,400 active. AID 1347047, 2019; active = well fitted curve in the direction sought with a large enough effect; inconclusive = small, poorly fitted or top-dose-only effect, or another doubt; inactive = no such curve, though single readings can be large; an effect the other way counts as inactive or inconclusive; note: 0% is about no effect
GloSensor ctrl: Natriuretic polypeptide receptor (hNpr1) antagonism - Counterscreen GloSensor control cell line; shares compounds with NPR1 antag; HEK293 GloSensor cGMP, SNP-stimulated, luminescence; Potency, µM (titrated, usually from 57.6 µM), without a hit: at the highest dose activity change, negative = inhibition, most hits filed as inhibitors; 69% of 1,400 active; AID 1347051, 2019; note: % is set by controls: 0 for no effect and ±100 for the full control effect; nearly all actives have a fitted effect of over 70% in size
Numbers without * were called inactive; i = inactive; ? = inconclusive; . = no result shown; [ ] = remark or other dose. Only some compounds are listed: those with a hit (about 11% of all), similar ones and a draw of the others. Unless noted, calls come from the whole dose curve. Potency is the fitted concentration of half-maximal effect.

SMILES	3T3 cytotox	FLuc inh	NPR1 antag	HEK cytotox	Npr1 antag conf	NPR2 antag	FLuc inh counter	GloSensor ctrl
COc1ccc(S(=O)(=O)N[C@H]2C[C@@H](c3nc(-c4ccc(OC(F)(F)F)cc4)no3)N(C)C2)cc1	?	i	11.2µM*	?	21.7µM*	21.7µM*	-13.4%	17.2µM*
O=C1c2cnc(-c3ccncc3)nc2OCCN1Cc1ccc(F)cc1F	?	i	17.8µM*	?	31.4µM*	25µM*	-1.6%[86.2 µM]	22.2µM*
CCOc1ccccc1N1CCN(C(=O)CCn2ccn3nc4c(c3c2=O)CCCC4)CC1	-20.2%	i	?	-16.6%	?	?	1.2%	-2.0%
Fc1ccccc1-c1cnc2n[nH]c(-c3ccc4c(c3)OCO4)c2n1	-11.9%[138 µM]	i	-21.4%[70.6 µM]	?	.	.	.	.
Cn1ncc2c(C(=O)N3CCCC3)cc(-c3ccccc3C(F)(F)F)nc21	-26.5%	.	.	-28.0%	.	.	.	.
COCC(=O)N1CCN(C(=O)c2nc3cccnc3n(Cc3ccccc3)c2=O)CC1	i	.	.	i	.	.	.	.
COCCN1C(=O)c2cccn2CC1CNC(=O)c1cc(F)ccc1F (stereo unspecified)	-7.5%	.	.	-1.3%	.	.	.	.
COc1cccc(-c2noc(CC3CCN(C(=O)CCc4ccccc4)CC3)n2)c1	?	i	12.6µM*	?	27.3µM*	24.3µM*	-7.0%	24.3µM*
Cc1ccc(C(=O)N2CCC(Cc3nc(-c4cnccn4)no3)CC2)cc1C	?	i	-6.8%	-29.7%	.	.	.	.
CCOc1ccc(CC(=O)N2CCC(Cc3nc(-c4ccccc4)no3)CC2)cc1	?	i	15.8µM*	22.4µM*	13.7µM*	17.2µM*	9.1%	12.2µM*
CN1CC2(CCCN(C(=O)c3cn(C)c4ccccc34)CC2)OC1=O (stereo unspecified)	i	i	2.9%	1.5%	.	.	.	.
COc1cccc(OC)c1CN1CC(O)CN([S+](=O)([O-])c2ccc(F)cc2)CC1=O (stereo unspecified)	-17.0%	.	.	?	.	.	.	.
COc1cccc(-c2noc(CC3CCN(C(=O)COc4cccc(C)c4)CC3)n2)c1	?	i	20µM*	?	?	30.6µM*	1.7%	38.5µM*
CC1(c2ccccc2)N(Cc2cccnc2)C(=O)OC12CCN(C(=O)c1ccccc1)CC2 (stereo unspecified)	?	i	-6.5%[70.6 µM]	1.3%[172 µM]	.	.	.	.
CC1CCCN(C(=O)c2cc3c(s2)CCN(C(=O)c2ccc(Cl)cc2)C3)C1 (stereo unspecified)	?	i	-24.9%	44.7µM*	27.3µM*	27.3µM*	0.9%	24.3µM*
COc1ccc(-c2cc(C(=O)NCc3cccs3)nn3cnnc23)cc1	-44.2%	.	.	-11.6%	.	.	.	.
COc1ccc(C(=O)N2CCC3(CC2)N=C(c2ccc(Br)cc2)NO3)cc1OC	-24.1%	i	10µM*	?	6.85µM*	10.9µM*	-1.1%	6.85µM*
COC(=O)c1ccc2nc(CO[C@H]3CN(Cc4ccc(S(C)(=O)=O)cc4)C[C@H]3F)[nH]c2c1	-21.7%	i	1.3%	-28.8%	.	.	.	.
Cc1nn2c(c1-c1ccccc1-c1ccccc1)N(Cc1ccc(O)cc1)CCC2	8.91µM*	i	3.55µM*	7.94µM*	2.8µM*	4.98µM*	1.8%[86.2 µM]	3.53µM*
CCOc1cc(C)c(CN2CCC3(C2)CN(C)C(=O)O3)cc1C(C)C (stereo unspecified)	?	i	-3.5%	?	.	.	.	.
CN(C)c1ccc(C(=O)N2CCC3(CC2)N=C(c2ccc(Br)cc2)NO3)cc1	-17.3%	i	11.2µM*	?	19.3µM*	21.7µM*	0.3%	15.3µM*
CC(C)(C)CNc1cc(Cl)nc2ccnn12	-11.3%[138 µM]	i	13.2%[70.6 µM]	?	.	.	.	.
Cc1ccc(CNC(=O)C2(c3ccc(NS(C)(=O)=O)cc3)CCCCC2)o1	-0.7%	i	-3.1%	-3.0%	.	.	.	.
CCCCNC(=O)c1cccc(-c2cc(N3CCN(C)CC3)nc(N)n2)c1	-8.5%	i	?	?	?	-28.0%	0.7%	?
COc1ccc(Nc2ccnc(N3CCN(C(=O)Cc4ccccn4)CC3)n2)cc1	-29.3%	.	.	-29.7%	.	.	.	.
Cc1cc(C)c(CNC(=O)c2nc(-c3ccccc3O)cc3c2ccn3C(C)C)c(=O)[nH]1	?	i	-0.9%[70.6 µM]	?	.	.	.	.
COc1ccc(-c2nccn3cc(C(=O)NCc4ccc(OC)c(OC)c4)nc23)cc1	-25.5%	i	12.6µM*	?	19.3µM*	15.3µM*	0.1%	2.8%
O=[S+]1([O-])NCC2(CCN(CC3CC3)CC2)Nc2ccccc21	i	i	0.0%[70.6 µM]	i	.	.	.	.
COc1ccc(CCNC(=O)c2cn3cc(-c4ccccc4)sc3n2)cc1	-18.4%	.	.	-24.1%	.	.	.	.
O[C@H]1[C@H](NCC2CCCC2)[C@@H](C2CCCCC2)C[C@H]1O	-28.0%[174 µM]	i	-6.8%[70.6 µM]	?	.	.	.	.
